Data as given in PubChem BioAssay AID1159580 (chemical genetic matrix, 2015).
Values joined by “and” are separate entries in the source; they are usually repeats but may differ in a detail not shown here. Equal values may be shown once. In all, about 5,500 compounds went through this assay and about 2,000 (36%) were called active. Roughly 18% stayed inconclusive and do not appear here. No stated cut-off is given here; in the data, active means normalized growth mostly below about 0.91 (no sharp cut-off); inconclusive means no clear call, values can overlap the other calls; inactive means mostly above about 0.92. The list shows a part of the results. Where a SMILES comes first, the peptide text is derived from it. Bridges are numbered along the chain shown (N, C = ends). [ ]: non-standard residue; d: D form. The star is where a group is joined. Octanoyl(6-Me) = CCC(C)CCCCC(=O)*; Dab = NCC[CH](N)C(=O)O

Test: chemical genetic growth profiling, strain panel (AID 1159580);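 further: tested at 20 µM; growth read once vehicle control cultures reached saturation at 30 °C; 1 = growth at the plate median or of vehicle wells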
Settings: S. cerevisiae deletion strains, growth OD

Measured: normalized growth

CCC(C)CCCCC(=O)NC(CCN)C(=O)NC(C(=O)NC(CCN)C(=O)NC1CCNC(=O)C(C(C)O)NC(=O)C(CCN)NC(=O)C(CCN)NC(=O)C(CC(C)C)NC(=O)C(Cc2ccccc2)NC(=O)C(CCN)NC1=O)C(C)O (configuration not stated) ({Octanoyl(6-Me)}-[Dab]T[Dab][Dab][Dab]FL[Dab][Dab]T; lactam 4-C; configuration not given here)
inactive: locus YAL013W, strain DEP1, stronger effect = lower value 1 | locus YAL021C, strain ccr4, stronger effect = lower value 0.95 | locus YAL026C, strain drs2, stronger effect = lower value 0.934 | locus YAL030W, strain snc1, stronger effect = lower value 0.99 | locus YBL061C, strain skt5, stronger effect = lower value 0.99 | locus YBR009C, strain hhf1, stronger effect = lower value 0.98 | locus YBR021W, strain FUR4, stronger effect = lower value 0.996 | locus YBR023C, strain chs3, stronger effect = lower value 0.99 | locus YBR171W, strain sec66, stronger effect = lower value 1 | locus YBR229C, strain ROT2, stronger effect = lower value 1 | locus YBR231C, strain swc5, stronger effect = lower value 1 | locus YBR279W, strain paf1, stronger effect = lower value 0.99 | locus YCL011C, strain gbp2, stronger effect = lower value 0.995 | locus YCL016C, strain dcc1, stronger effect = lower value 0.975 | locus YCL029C, strain bik1, stronger effect = lower value 1.02 | locus YCL061C, strain MRC1, stronger effect = lower value 0.959 | locus YCL069W, strain vba3, stronger effect = lower value 0.999 | locus YCR088W, strain abp1, stronger effect = lower value 0.997 | locus YDL005C, strain med2, stronger effect = lower value 0.99 | locus YDL035C, strain GPR1, stronger effect = lower value 0.973 | locus YDL040C, strain nat1, stronger effect = lower value 1 | locus YDL074C, strain BRE1, stronger effect = lower value 1.01 | locus YDL101C, strain DUN1, stronger effect = lower value 1.02 | locus YDL134C, strain PPH21, stronger effect = lower value 0.997 | locus YDL185W, strain tfp1, stronger effect = lower value 1 | locus YDL192W, strain arf1, stronger effect = lower value 0.991 | locus YDR001C, strain nth1, stronger effect = lower value 1.01 | locus YDR069C, strain doa4, stronger effect = lower value 0.989 | locus YDR101C, strain arx1, stronger effect = lower value 1.01 | locus YDR137W, strain rgp1, stronger effect = lower value 1.08 | locus YDR150W, strain NUM1, stronger effect = lower value 0.995 | locus YDR159W, strain sac3, stronger effect = lower value 0.985 | locus YDR162C, strain NBP2, stronger effect = lower value 0.99 | locus YDR195W, strain ref2 0.953 | locus YDR297W, strain sur2, stronger effect = lower value 0.994 | locus YDR318W, strain mcm21, stronger effect = lower value 1.01 | locus YDR334W, strain swr1, stronger effect = lower value 1 | locus YDR335W, strain msn5, stronger effect = lower value 0.998 | locus YDR388W, stronger effect = lower value 1.01 | locus YDR392W, strain spt3, stronger effect = lower value 0.802 | locus YDR502C, strain sam2, stronger effect = lower value 0.997 | locus YEL003W, strain gim4, stronger effect = lower value 0.997 | locus YEL037C, strain rad23, stronger effect = lower value 1 | locus YEL061C, strain CIN8 (second series), stronger effect = lower value 1 | locus YEL061C, strain CIN8, stronger effect = lower value 0.998 | locus YER015W, strain faa2, stronger effect = lower value 0.992 | locus YER016W, strain bim1, stronger effect = lower value 1 | locus YER110C, stronger effect = lower value 1.02 | locus YER111C, strain swi4, stronger effect = lower value 1 | locus YER155C, strain BEM2 (second series), stronger effect = lower value 0.91 | locus YER155C, strain BEM2, stronger effect = lower value 1.02 | locus YER167W, strain BCK2, stronger effect = lower value 0.996 | locus YFR010W, strain ubp6, stronger effect = lower value 0.999 | locus YGL078C, strain dbp3, stronger effect = lower value 0.993 | locus YGL086W, strain mad1, stronger effect = lower value 0.989 | locus YGL167C, strain pmr1, stronger effect = lower value 0.978 | locus YGL173C, strain kem1, stronger effect = lower value 0.99 | locus YGL227W, strain vid30, stronger effect = lower value 1.01 | locus YGL240W, strain doc1, stronger effect = lower value 0.986 | locus YGL248W, strain PDE1, stronger effect = lower value 1.01 | locus YGL253W, strain hxk2, stronger effect = lower value 1.01 | locus YGR078C, strain PAC10, stronger effect = lower value 1.02 | locus YGR135W, strain pre9, stronger effect = lower value 0.998 | locus YGR229C, strain SMI1, stronger effect = lower value 0.976 | locus YGR252W, strain gcn5, stronger effect = lower value 0.937 | locus YHR013C, strain ard1, stronger effect = lower value 0.901 | locus YHR027C, strain rpn1, stronger effect = lower value 0.989 | locus YHR030C, strain SLT2, stronger effect = lower value 1 and 0.991 | locus YHR079C, strain IRE1 (second series), stronger effect = lower value 1.01 | locus YHR079C, strain IRE1, stronger effect = lower value 0.995 | locus YHR094C, strain hxt1, stronger effect = lower value 1.01 | locus YHR129C, strain ARP1, stronger effect = lower value 1.01 | locus YHR142W, strain chs7, stronger effect = lower value 1.01 | locus YHR200W, strain rpn10, stronger effect = lower value 0.996 | locus YIL066C, strain RNR3, stronger effect = lower value 0.984 | locus YIL073C, strain SPO22, stronger effect = lower value 1.02 | locus YIL125W, strain kgd1, stronger effect = lower value 0.994 | locus YIR030C, strain dcg1, stronger effect = lower value 1.01 | locus YJL092W, strain hpr5, stronger effect = lower value 1 | locus YJL095W, strain BCK1 (second series), stronger effect = lower value 1.01 | locus YJL095W, strain BCK1, stronger effect = lower value 1.02 and 1 | locus YJL115W, strain asf1, stronger effect = lower value 0.977 | locus YJL129C, strain trk1, stronger effect = lower value 1.09 | locus YJL134W, strain LCB3, stronger effect = lower value 1 | locus YJL154C, strain vps35, stronger effect = lower value 1.01 | locus YJL164C, strain tpk1, stronger effect = lower value 0.98 | locus YJL166W, strain qcr8, stronger effect = lower value 0.981 | locus YJL168C, strain set2, stronger effect = lower value 1.01 | locus YJL187C, strain SWE1 (second series), stronger effect = lower value 1.02 | locus YJL187C, strain SWE1, stronger effect = lower value 0.998 | locus YJR043C, strain POL32, stronger effect = lower value 1.02 | locus YJR066W, strain TOR1, stronger effect = lower value 0.97
